The list is not random: actives were taken first. Their share in the collection is about 7.5%.
NPC1 prom act – activators of NPC1 promoter; Huh7 NPC1 promoter luciferase reporter, 24 h; Potency, µM (titrated, usually from 9.22 µM), most hits filed as activators; 2.4% of 320,000 active; further: nearly all actives have a fitted effect of over 60% in size
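Luciferase expression driven by the NPC1 promoter was measured in stably transfected Huh7 cells after a 24 h compound incubation, using a luciferase reagent and a luminescence read.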
SMN2 splice enh – SMN2 splice variant enhancement. 2.8% of 210,000 active. AID 1458. Potency, µM (highest dose often 46.1 µM), actives largely listed as activators. HEK293 SMN2-luciferase splicing reporter, luminescence, 30-36 h; further: nearly all actives have a fitted effect of over 55% in size
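HEK293 cells carry an SMN2 minigene-luciferase reporter in which exon 7 inclusion puts luciferase in frame. Cells were seeded at 2000 cells/well, attached for 10-12 hours, then exposed to compounds for 30-36 hours at 37C before ONE-Glo luminescence.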
Rab9 promoter act – Rab9 promoter activation; 2.8% of 320,000 active; AID 485297; Huh7 Rab9 promoter-luciferase reporter, luminescence, 24 h; Potency, µM (doses to about 9.22 µM), usual class: activators; further: nearly all actives have a fitted effect of over 60% in size
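Promoter activation is measured as luciferase luminescence in Huh7 cells stably transfected with a Rab9 promoter–luciferase construct, following 24 h compound exposure at 37 °C and 10 min reagent incubation at ambient temperature.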
ELG1 genotox – genotoxicity induction in ELG1-luciferase HEK293T cells | HEK293T ELG1-luciferase reporter, luminescence, 16 h | Potency, µM (doses to about 46 µM), usual class: activators | 1.3% of 330,000 active; further: nearly all actives have a fitted effect of over 60% in size
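HEK293T cells expressing luciferase-tagged ELG1 were exposed to compound or DMSO vehicle for 16 hr at 37 °C and 5% CO2. Luciferase activity was then measured with ONE-Glo after 30 min at room temperature.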
FLuc counter – counter-screen for miR-21 project: firefly luciferase inhibitors or activators; P08659; purified FLuc, Km substrates, luminescence inhibition; Potency, µM (top dose mostly 57.5 µM), actives largely listed as inhibitors; 6.9% of 360,000 active; further: nearly all actives have a fitted effect of over 55% in size
Target sequence (P08659 whole entry, looked up): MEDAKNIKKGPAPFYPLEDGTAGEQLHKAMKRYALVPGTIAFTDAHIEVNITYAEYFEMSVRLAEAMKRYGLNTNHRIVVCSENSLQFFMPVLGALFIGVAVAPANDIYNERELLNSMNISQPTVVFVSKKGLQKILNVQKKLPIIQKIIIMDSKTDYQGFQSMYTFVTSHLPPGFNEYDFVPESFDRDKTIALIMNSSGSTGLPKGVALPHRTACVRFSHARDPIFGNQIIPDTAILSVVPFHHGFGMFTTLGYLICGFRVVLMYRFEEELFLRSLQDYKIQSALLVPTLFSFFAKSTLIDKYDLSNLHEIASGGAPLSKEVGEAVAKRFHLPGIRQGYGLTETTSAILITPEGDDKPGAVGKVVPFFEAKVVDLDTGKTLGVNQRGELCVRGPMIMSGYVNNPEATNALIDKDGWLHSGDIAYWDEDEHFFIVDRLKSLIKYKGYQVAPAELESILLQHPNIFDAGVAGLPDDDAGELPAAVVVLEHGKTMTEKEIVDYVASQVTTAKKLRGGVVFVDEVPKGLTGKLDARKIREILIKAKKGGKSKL
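Purified P. pyralis luciferase (10nM final) with 10uM D-luciferin and 10uM ATP (Km levels) in 50mM Tris acetate pH 7.5, 10mM Mg acetate, 0.01% Tween-20, 0.05% BSA; qHTS 6-point titration, ~60 µM downward; luminescence read.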
Hits are given with their value; [ ] = remark or other dose. The call rests on the fitted dose curve; in most records, active means well fitted curve in the direction sought with a large enough effect; inconclusive means small, poorly fitted or top-dose-only effect, or another doubt; inactive means no such curve, though single readings can be large; an effect the other way counts as inactive or inconclusive.

What do the screens show for `CC(=O)N(C)c1ccc(NC(=O)/C=C/c2ccccc2Cl)cc1`?
NPC1 prom act: inactive; SMN2 splice enh: inactive; Rab9 promoter act: inconclusive; ELG1 genotox: inconclusive; FLuc counter: 6.01µM

What do the screens show for `Cc1ccc(NC(=O)c2ccccc2O)cc1`?
NPC1 prom act: 2µM; SMN2 splice enh: 2.82µM; Rab9 promoter act: 0.631µM; ELG1 genotox: inconclusive; FLuc counter: 0.953µM

Results for C/C(=N/NC(=O)c1ccc2c(c1)OCO2)c1cccc([N+](=O)[O-])c1 ?
NPC1 prom act: 2µM; Rab9 promoter act: 2.2µM; ELG1 genotox: 8.2µM; FLuc counter: 6µM

Results for O=C(N/N=C/c1ccc([N+](=O)[O-])o1)c1cc(-c2ccc(-c3ccccc3)cc2)nc2ccccc12 ?
NPC1 prom act: inconclusive; SMN2 splice enh: 2.51µM; Rab9 promoter act: inconclusive; ELG1 genotox: inconclusive; FLuc counter: 0.151µM

What do the screens show for `C=CCn1c(-c2ccc(OC)cc2)nc2ccccc21`?
NPC1 prom act: inactive; SMN2 splice enh: inconclusive; Rab9 promoter act: inactive; ELG1 genotox: inactive; FLuc counter: 13µM

How did CCc1ccc(Nc2cc(C)nc3nc(C)nn23)cc1 do in these assays?
NPC1 prom act: inactive; SMN2 splice enh: inactive; Rab9 promoter act: inactive; ELG1 genotox: inactive; FLuc counter: inactive

How did Cc1cc(C)nc(NS(=O)(=O)c2ccc(NC(=O)c3ccc(O)cc3O)cc2)n1 do in these assays?
NPC1 prom act: inactive; Rab9 promoter act: inactive; ELG1 genotox: inactive; FLuc counter: inactive

Results for CCOCC(=O)Nc1nc2ccc(OC)cc2s1 ?
NPC1 prom act: 2µM; SMN2 splice enh: 11µM; Rab9 promoter act: 1.4µM; ELG1 genotox: 5.2µM; FLuc counter: 12µM

Results for Cc1cc(C)c2nc(-c3ccccn3)cc(C(=O)NCc3cc(C)n(C)n3)c2c1 ?
NPC1 prom act: inactive; SMN2 splice enh: inactive; Rab9 promoter act: inactive; ELG1 genotox: inconclusive; FLuc counter: inactive

Results for CC(NC(=O)c1ccco1)C(=O)Nc1nccs1 (centres undefined) ?
ELG1 genotox: inactive

What do the screens show for `O=C(NCc1ccccc1)c1ccc[n+]([O-])c1`?
NPC1 prom act: inactive; Rab9 promoter act: inactive; ELG1 genotox: inactive; FLuc counter: inactive

Results for O=C(/C=C/Nc1ccc(F)cc1Br)c1ccccc1 ?
NPC1 prom act: 0.5µM; SMN2 splice enh: inactive; Rab9 promoter act: 0.11µM; ELG1 genotox: 0.16µM; FLuc counter: 0.085µM

Results for O=C(O)c1ccc(-n2ncc3c2/C(=C/c2cccc([N+](=O)[O-])c2)CC3)cc1 ?
NPC1 prom act: 1.6µM; Rab9 promoter act: 2.8µM; ELG1 genotox: inactive; FLuc counter: 11µM

How did Cc1cnc(NC(=O)CCCNC(=O)c2ccc(Cl)cc2)s1 do in these assays?
NPC1 prom act: inactive; Rab9 promoter act: inconclusive; ELG1 genotox: inconclusive; FLuc counter: 8.5µM

What do the screens show for `Cc1ccc(OCCC(=O)Nc2ccc(S(=O)(=O)Nc3cc(C)nc(C)n3)cc2)cc1`?
NPC1 prom act: inactive; Rab9 promoter act: inactive; ELG1 genotox: inactive; FLuc counter: inconclusive

What do the screens show for `Fc1cccc(CN2CCN(c3ncccn3)CC2)c1`?
NPC1 prom act: inactive; SMN2 splice enh: inactive; Rab9 promoter act: inactive; ELG1 genotox: inactive; FLuc counter: inactive

What do the screens show for `CCCC(=O)Nc1nnc(-c2ccc3c(c2)OCCO3)o1`?
NPC1 prom act: inactive; SMN2 splice enh: inconclusive; Rab9 promoter act: inactive; ELG1 genotox: inactive; FLuc counter: 15µM

Results for CN(C(=O)COC(=O)c1cc2ccccc2cc1O)c1c(N)n(Cc2ccccc2)c(=O)[nH]c1=O ?
NPC1 prom act: inactive; Rab9 promoter act: inactive; ELG1 genotox: inactive; FLuc counter: inactive

What do the screens show for `O=C(NC1(C(F)(F)F)C(=O)Nc2c1c(=O)[nH]c(=O)n2-c1ccccc1)c1ccccc1` (centres undefined)?
SMN2 splice enh: inactive; FLuc counter: inactive

How did CN(C)c1ccc(/C=N/NC(=O)c2ccc(NC(=O)c3ccccc3)cc2)cc1 do in these assays?
NPC1 prom act: inactive; Rab9 promoter act: inactive; ELG1 genotox: inactive; FLuc counter: inactive

How did Cn1nc(OCC(=O)O)cc1C(F)(F)F do in these assays?
NPC1 prom act: inactive; Rab9 promoter act: inactive; ELG1 genotox: inactive; FLuc counter: inactive

Assay outcomes (PubChem BioAssay)
